Source: PubChem BioAssay AID1159580 (chemical genetic matrix, 2015)
Several values for one entry are separate records, joined by “and”; a condition that tells them apart may be missing. Identical values can stand only once. In all, about 5,500 compounds went through this assay and about 2,000 (36%) were called active. Another 18% or so got no clear call; they are omitted. Rule as the data show it: active = normalized growth mostly below about 0.91 (no sharp cut-off); inconclusive = no clear call, values can overlap the other calls; inactive = mostly above about 0.92. The list shows a part of the results.

Assay: chemical genetic growth profiling, strain panel (AID 1159580);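 also: tested at 20 µM; growth read once vehicle control cultures reached saturation at 30 °C; 1 = growth at the plate median or of vehicle wells; lower values mean less growth of the strain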
Conditions: growth OD

Measured: normalized growth

COc1cc2c(cc1OC)-c1cc3ccc(OC)c(OC)c3c[n+]1CC2
inactive: S. cerevisiae deletion strains, locus YJR075W, strain HOC1, hits give low values 0.985 and 1.03 | S. cerevisiae deletion strains, locus YKL009W, strain mrt4, hits give low values 0.972 and 0.995 | S. cerevisiae deletion strains, locus YKL068W, hits give low values 0.996 and 1.01 | S. cerevisiae deletion strains, locus YKL085W, strain MDH1 (second series), hits give low values 0.995 and 0.999 | S. cerevisiae deletion strains, locus YKL085W, strain MDH1, hits give low values 0.995 and 0.999 | S. cerevisiae deletion strains, locus YKL160W, strain elf1, hits give low values 0.982 | S. cerevisiae deletion strains, locus YKL190W, strain CNB1, hits give low values 0.995 and 1.02 | S. cerevisiae deletion strains, locus YKR001C, strain vps1, hits give low values 0.971 and 1.02 | S. cerevisiae deletion strains, locus YKR026C, strain gcn3, hits give low values 0.966 | S. cerevisiae deletion strains, locus YKR091W, strain srl3, hits give low values 0.984 | S. cerevisiae deletion strains, locus YLL001W, strain dnm1, hits give low values 0.972 | S. cerevisiae deletion strains, locus YLL026W, hits give low values 0.983 | S. cerevisiae deletion strains, locus YLL041C, strain sdh2, hits give low values 0.984 | S. cerevisiae deletion strains, locus YLR027C, strain aat2, hits give low values 0.978 | S. cerevisiae deletion strains, locus YLR039C, strain RIC1, hits give low values 1 and 0.981 | S. cerevisiae deletion strains, locus YLR058C, strain SHM2, hits give low values 0.985 and 1.02 | S. cerevisiae deletion strains, locus YLR102C, strain apc9, hits give low values 0.986 and 1.02 | S. cerevisiae deletion strains, locus YLR113W, strain HOG1, hits give low values 1.03 | S. cerevisiae deletion strains, locus YLR221C, strain rsa3, hits give low values 1.01 | S. cerevisiae deletion strains, locus YLR258W, strain gsy2, hits give low values 1 | S. cerevisiae deletion strains, locus YLR262C, strain YPT6 (second series), hits give low values 0.969 | S. cerevisiae deletion strains, locus YLR262C, strain YPT6, hits give low values 1.02 and 0.979 | S. cerevisiae deletion strains, locus YLR268W, strain sec22, hits give low values 1.01 and 1.04 | S. cerevisiae deletion strains, locus YLR320W, strain mms22, hits give low values 0.997 | S. cerevisiae deletion strains, locus YLR330W, strain CHS5, hits give low values 0.991 and 1.01 | S. cerevisiae deletion strains, locus YLR342W, strain FKS1 (second series), hits give low values 0.978 and 0.987 | S. cerevisiae deletion strains, locus YLR342W, strain FKS1, hits give low values 0.995 | S. cerevisiae deletion strains, locus YLR357W, strain rsc2, hits give low values 0.984 | S. cerevisiae deletion strains, locus YLR370C, strain arc18, hits give low values 0.975 | S. cerevisiae deletion strains, locus YLR371W, strain rom2, hits give low values 0.978 and 1.01 | S. cerevisiae deletion strains, locus YLR384C, strain iki3, hits give low values 0.969 | S. cerevisiae deletion strains, locus YLR418C, strain cdc73, hits give low values 0.994 and 1 | S. cerevisiae deletion strains, locus YML016C, strain PPZ1, hits give low values 0.982 and 1.01 | S. cerevisiae deletion strains, locus YML032C, strain rad52, hits give low values 0.972 and 0.998 | S. cerevisiae deletion strains, locus YML120C, strain ndi1, hits give low values 0.987 | S. cerevisiae deletion strains, locus YML124C, strain tub3, hits give low values 0.993 and 1.02 | S. cerevisiae deletion strains, locus YMR058W, strain fet3, hits give low values 0.978 | S. cerevisiae deletion strains, locus YMR078C, strain ctf18, hits give low values 0.979 and 1.01 | S. cerevisiae deletion strains, locus YMR125W, strain sto1, hits give low values 0.958 | S. cerevisiae deletion strains, locus YMR129W, hits give low values 0.985 | S. cerevisiae deletion strains, locus YMR205C, strain PFK2, hits give low values 0.955 | S. cerevisiae deletion strains, locus YMR223W, strain ubp8, hits give low values 0.977 and 1.01 | S. cerevisiae deletion strains, locus YMR231W, strain pep5, hits give low values 1 | S. cerevisiae deletion strains, locus YMR263W, strain SAP30, hits give low values 0.998 | S. cerevisiae deletion strains, locus YMR307W, strain GAS1, hits give low values 0.984 and 1.03 | S. cerevisiae deletion strains, locus YNL067W, strain RPL9B, hits give low values 0.998 and 1.05 | S. cerevisiae deletion strains, locus YNL071W, strain lat1, hits give low values 0.994 | S. cerevisiae deletion strains, locus YNL128W, strain TEP1, hits give low values 0.999 | S. cerevisiae deletion strains, locus YNL153C, strain GIM3, hits give low values 1.01 | S. cerevisiae deletion strains, locus YNL183C, strain NPR1, hits give low values 0.978 | S. cerevisiae deletion strains, locus YNL209W, strain ssb2, hits give low values 0.977 | S. cerevisiae deletion strains, locus YNL233W, strain BNI4, hits give low values 0.981 and 1.03 | S. cerevisiae deletion strains, locus YNL248C, strain rpa49, hits give low values 0.982 | S. cerevisiae deletion strains, locus YNL250W, strain rad50, hits give low values 0.989 and 1.02 | S. cerevisiae deletion strains, locus YNL271C, strain bni1, hits give low values 0.986 and 1.01 | S. cerevisiae deletion strains, locus YNL298W, strain CLA4, hits give low values 0.995 and 1.02 | S. cerevisiae deletion strains, locus YNL307C, strain MCK1, hits give low values 0.986 and 1.02 | S. cerevisiae deletion strains, locus YNL322C, strain KRE1 (second series), hits give low values 0.97 | S. cerevisiae deletion strains, locus YNL322C, strain KRE1, hits give low values 0.987 and 1.01 | S. cerevisiae deletion strains, locus YNR049C, strain mso1, hits give low values 0.98 | S. cerevisiae deletion strains, locus YNR052C, strain pop2, hits give low values 0.995 and 1.02 | S. cerevisiae deletion strains, locus YOL006C, strain TOP1, hits give low values 1.01 | S. cerevisiae deletion strains, locus YOL012C, strain htz1 0.984 and 1.9 | S. cerevisiae deletion strains, locus YOL147C, strain pex11, hits give low values 0.991 and 1.01 | S. cerevisiae deletion strains, locus YOR001W, strain rrp6, hits give low values 0.968 | S. cerevisiae deletion strains, locus YOR061W, strain CKA2, hits give low values 0.99 and 1 | S. cerevisiae deletion strains, locus YOR069W, strain VPS5, hits give low values 0.992 and 1.01 | S. cerevisiae deletion strains, locus YOR070C, strain gyp1, hits give low values 0.986 | S. cerevisiae deletion strains, locus YOR080W, strain dia2, hits give low values 0.984 | S. cerevisiae deletion strains, locus YOR083W, strain WHI5, hits give low values 0.999 | S. cerevisiae deletion strains, locus YOR106W, strain vam3, hits give low values 0.961 | S. cerevisiae deletion strains, locus YOR136W, strain idh2, hits give low values 0.989 and 1.02 | S. cerevisiae deletion strains, locus YOR144C, strain elg1, hits give low values 0.989 and 1.01 | S. cerevisiae deletion strains, locus YOR184W, strain ser1, hits give low values 0.984 and 1 | S. cerevisiae deletion strains, locus YOR231W, strain MKK1, hits give low values 1.01 | S. cerevisiae deletion strains, locus YOR265W, strain rbl2, hits give low values 0.973 | S. cerevisiae deletion strains, locus YOR270C, strain vph1, hits give low values 0.97 | S. cerevisiae deletion strains, locus YOR290C, strain snf2, hits give low values 0.98 | S. cerevisiae deletion strains, locus YOR316C, strain cot1, hits give low values 0.986 and 1.01 | S. cerevisiae deletion strains, locus YPL051W, strain arl3, hits give low values 0.991 | S. cerevisiae deletion strains, locus YPL055C, strain LGE1, hits give low values 1.03 and 1.02 | S. cerevisiae deletion strains, locus YPL078C, strain atp4, hits give low values 0.986 | S. cerevisiae deletion strains, locus YPL106C, strain sse1, hits give low values 0.971 | S. cerevisiae deletion strains, locus YPL240C, strain hsp82, hits give low values 0.969 | S. cerevisiae deletion strains, locus YPL241C, strain CIN2, hits give low values 0.995 and 1 | S. cerevisiae deletion strains, locus YPL256C, strain CLN2, hits give low values 1.03 | S. cerevisiae deletion strains, locus YPR119W, strain clb2, hits give low values 0.985 and 1.01 | S. cerevisiae deletion strains, locus YPR141C, strain kar3, hits give low values 0.981 and 1.02 | S. cerevisiae deletion strains, locus YPR163C, strain tif3, hits give low values 0.992 and 1.03 | S. cerevisiae deletion strains, locus YPR167C, strain met16, hits give low values 0.983 and 1.01 | S. cerevisiae deletion strains, strain wtn01, hits give low values 0.972 and 1.03 | S. cerevisiae strains, strain wild type, hits give low values 0.987
